Assay results taken from PubChem BioAssay (NCATS).
Results filed as inconclusive are left out. Active and inactive are the calls of the source. Unless noted, calls come from the whole dose curve; as a rule, active = well fitted curve in the direction sought with a large enough effect; inconclusive = small, poorly fitted or top-dose-only effect, or another doubt; inactive = no such curve, though single readings can be large; an effect the other way counts as inactive or inconclusive.

Tests used:
[1] = biological target: Cytochrome P450 2C9 (Homo sapiens) (UniProt P11712); assay: qHTS Assay for Inhibitors and Substrates of Cytochrome P450 2C9 (AID 883); note: nearly all actives have a fitted effect of over 60% in size
Summary of the method: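 A luminogenic readout tracked human CYP2C9 (10nM) converting deoxyluciferin (100uM, at KM) in 25mM KPO4 during 60 min at 37C with regenerated NADPH. Values normalized to 57uM sulphaphenazole as complete inhibition.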

[2] = biological target: Cytochrome P450 3A4 (Homo sapiens) (UniProt P08684); assay: qHTS Assay for Inhibitors and Substrates of Cytochrome P450 3A4 (AID 884); note: nearly all actives have a fitted effect of over 50% in size
Summary of the method: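 Luminescent readout of luciferin produced by CYP3A4 (20 nM) dealkylation of Luciferin-PPXE, 25 uM (its KM). NADPH-driven reaction ran 60 min at RT after 10 min compound preincubation; data scaled to 57 uM ketoconazole as 100% inhibition.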

[3] = S16 Schwann cell PMP22 intronic element beta-lactamase assay (AID 624044; calls by dose curve; note: nearly all actives have a fitted effect of over 15% in size)
Summary of the method: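 Beta-lactamase reporter under a PMP22 intronic regulatory element in stable S16 rat Schwann cells; 24 h compound exposure. 460 nm blue signal normalized between DMSO (0%) and potassium clavulanate, with 535 nm FRET tracking viability; curves classed by r2 and response.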

AA1029 = assay: qHTS profiling for inhibitors of Plasmodium falciparum proliferation (AID 504749); note: nearly all actives have a fitted effect of over 60% in size; note: potency is the fitted concentration of half-maximal effect; conditions: P. falciparum in erythrocytes, SYBR Green DNA, 72 h; series mostly up to 12.8 µM
Summary of the method: (§1)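 Fluorescence of SYBR Green-bound parasite DNA, read at 485/535 nm, served as the growth measure. Infected erythrocytes were cultured with compound 72 h; artemisinin (0.29 uM) and DMSO wells defined the normalization range.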

ATS95 = assay: as above; conditions: P. falciparum in erythrocytes, SYBR Green DNA, 72 h; series mostly up to 12.8 µM
Summary of the method: as §1

CP260 = assay: as above; conditions: P. falciparum in erythrocytes, SYBR Green DNA, 72 h; series mostly up to 12.8 µM
Summary of the method: as §1

CP265 = assay: as above; conditions: P. falciparum in erythrocytes, SYBR Green DNA, 72 h; series mostly up to 12.8 µM
Summary of the method: as §1

CP286 = assay: as above; conditions: P. falciparum in erythrocytes, SYBR Green DNA, 72 h; series mostly up to 12.8 µM
Summary of the method: as §1

CP335 = assay: as above; conditions: P. falciparum in erythrocytes, SYBR Green DNA, 72 h; series mostly up to 12.8 µM
Summary of the method: as §1

DFO2036 = assay: as above; conditions: P. falciparum in erythrocytes, SYBR Green DNA, 72 h; series mostly up to 12.8 µM
Summary of the method: as §1

GB4 = assay: as above; conditions: P. falciparum in erythrocytes, SYBR Green DNA, 72 h; series mostly up to 12.8 µM
Summary of the method: as §1

P93_24 = assay: as above; conditions: P. falciparum in erythrocytes, SYBR Green DNA, 72 h; series mostly up to 12.8 µM
Summary of the method: as §1

P94_40 = assay: as above; conditions: P. falciparum in erythrocytes, SYBR Green DNA, 72 h; series mostly up to 12.8 µM
Summary of the method: as §1

PC26 = assay: as above; conditions: P. falciparum in erythrocytes, SYBR Green DNA, 72 h; series mostly up to 12.8 µM
Summary of the method: as §1

TAB109 = assay: as above; conditions: P. falciparum in erythrocytes, SYBR Green DNA, 72 h; series mostly up to 12.8 µM
Summary of the method: as §1

7G8 = assay: as above; conditions: P. falciparum in erythrocytes, SYBR Green DNA, 72 h; series mostly up to 12.8 µM
Summary of the method: as §1

[4] = biological target: Cytochrome P450 3A4 (Homo sapiens) (UniProt P08684); assay: qHTS Assay for Activators of Cytochrome P450 3A4 (AID 885); note: nearly all actives have a fitted effect of over 65% in size; note: potency is the fitted concentration of half-maximal effect
Summary of the method: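 Luminescent readout of luciferin formed from 25 uM Luciferin-PPXE (KM level) by 20 nM CYP3A4 in 200 mM KPO4, with 60 min NADPH-driven reaction at room temperature after 10 min compound exposure. Ketoconazole (57 uM) defined 100% inhibition.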

[5] = biological target: Cytochrome P450 2D6 (Homo sapiens) (UniProt P10635); assay: qHTS Assay for Inhibitors and Substrates of Cytochrome P450 2D6 (AID 891); note: potency is the fitted concentration of half-maximal effect; nearly all actives have a fitted effect of over 60% in size
Summary of the method: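 Luminescent read-out of luciferin formed by 5 nM human CYP2D6 demethylating 30 uM Luciferin-ME EGE (Km level) over 60 min at room temperature after NADPH regeneration addition. Data normalized to full inhibition by 1.43 uM quinidine.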

[6] = biological target: Cytochrome P450 2C19 (Homo sapiens) (UniProt P33261); assay: qHTS Assay for Inhibitors and Substrates of Cytochrome P450 2C19 (AID 899); note: potency is the fitted concentration of half-maximal effect; nearly all actives have a fitted effect of over 60% in size
Summary of the method: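 NADPH-dependent conversion of Luciferin-H EGE (10uM, at KM) by 5nM enzyme in 50mM KPO4, 60 min at 37C following 10 min compound preincubation. Stopped with luciferin detection buffer; luminescence read after 20 min.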

Measured: Potency

Cytochrome P450 2D6 (Homo sapiens), sequence (P10635 whole entry, looked up): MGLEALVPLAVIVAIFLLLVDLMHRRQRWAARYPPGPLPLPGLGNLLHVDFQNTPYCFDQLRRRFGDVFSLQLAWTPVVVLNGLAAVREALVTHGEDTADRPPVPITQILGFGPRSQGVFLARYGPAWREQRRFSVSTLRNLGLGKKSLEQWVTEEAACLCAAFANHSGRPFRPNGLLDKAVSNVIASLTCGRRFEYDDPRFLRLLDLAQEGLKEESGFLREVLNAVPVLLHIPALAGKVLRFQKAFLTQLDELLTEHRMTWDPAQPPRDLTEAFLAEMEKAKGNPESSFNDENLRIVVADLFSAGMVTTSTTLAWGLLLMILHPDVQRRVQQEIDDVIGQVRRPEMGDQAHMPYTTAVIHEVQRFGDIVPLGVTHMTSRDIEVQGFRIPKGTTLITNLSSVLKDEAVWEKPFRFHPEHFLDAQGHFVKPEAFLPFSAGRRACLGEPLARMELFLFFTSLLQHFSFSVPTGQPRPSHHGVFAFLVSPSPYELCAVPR
Cytochrome P450 3A4 (Homo sapiens), sequence (P08684 whole entry, looked up): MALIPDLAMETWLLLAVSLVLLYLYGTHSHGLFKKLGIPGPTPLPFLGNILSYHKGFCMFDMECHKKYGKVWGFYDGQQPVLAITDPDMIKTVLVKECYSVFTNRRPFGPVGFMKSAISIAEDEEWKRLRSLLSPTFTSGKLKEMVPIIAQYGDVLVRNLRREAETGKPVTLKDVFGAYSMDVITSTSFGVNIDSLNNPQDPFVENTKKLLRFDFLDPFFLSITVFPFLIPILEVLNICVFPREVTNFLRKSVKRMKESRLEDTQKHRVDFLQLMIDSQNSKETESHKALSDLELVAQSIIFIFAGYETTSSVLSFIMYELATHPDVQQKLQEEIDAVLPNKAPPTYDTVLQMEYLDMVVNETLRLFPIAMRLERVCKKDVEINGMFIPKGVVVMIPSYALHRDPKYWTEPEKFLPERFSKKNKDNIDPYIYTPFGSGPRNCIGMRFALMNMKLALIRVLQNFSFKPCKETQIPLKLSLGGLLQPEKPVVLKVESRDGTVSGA
Cytochrome P450 2C19 (Homo sapiens), sequence (P33261 whole entry, looked up): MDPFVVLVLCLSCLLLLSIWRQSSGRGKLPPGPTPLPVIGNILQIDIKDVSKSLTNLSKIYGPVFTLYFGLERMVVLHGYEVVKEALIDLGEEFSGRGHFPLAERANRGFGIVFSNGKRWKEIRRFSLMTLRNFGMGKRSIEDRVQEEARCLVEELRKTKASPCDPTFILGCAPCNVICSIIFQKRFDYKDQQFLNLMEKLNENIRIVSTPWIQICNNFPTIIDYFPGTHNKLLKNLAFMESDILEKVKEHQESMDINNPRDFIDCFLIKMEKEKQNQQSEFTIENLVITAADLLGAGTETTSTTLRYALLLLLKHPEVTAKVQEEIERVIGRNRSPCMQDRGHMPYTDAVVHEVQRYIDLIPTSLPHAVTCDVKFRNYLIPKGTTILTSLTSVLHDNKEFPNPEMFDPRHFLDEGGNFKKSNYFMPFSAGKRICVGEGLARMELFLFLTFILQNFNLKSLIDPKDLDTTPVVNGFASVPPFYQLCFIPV
Cytochrome P450 2C9 (Homo sapiens), sequence (P11712 whole entry, looked up): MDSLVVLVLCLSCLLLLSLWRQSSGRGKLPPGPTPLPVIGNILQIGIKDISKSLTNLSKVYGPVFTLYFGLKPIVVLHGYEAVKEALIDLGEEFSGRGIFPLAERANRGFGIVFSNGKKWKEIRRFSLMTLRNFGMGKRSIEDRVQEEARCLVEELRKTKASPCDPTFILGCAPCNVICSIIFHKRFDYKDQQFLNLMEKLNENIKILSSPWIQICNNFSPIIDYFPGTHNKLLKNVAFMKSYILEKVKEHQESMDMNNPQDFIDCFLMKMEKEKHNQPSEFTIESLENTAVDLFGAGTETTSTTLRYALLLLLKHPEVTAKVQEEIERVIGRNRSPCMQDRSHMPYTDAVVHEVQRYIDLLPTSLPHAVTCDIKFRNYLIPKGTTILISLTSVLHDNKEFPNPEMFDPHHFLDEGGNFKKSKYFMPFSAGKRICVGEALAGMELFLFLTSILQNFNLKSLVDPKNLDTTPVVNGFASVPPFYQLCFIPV

C[C@@H](C(=O)O)c1ccc(N2Cc3ccccc3C2=O)cc1
inactive: [1] | [2]

CC(=C(CCOP(=O)(O)O)SC(=O)c1ccccc1)N(C=O)Cc1cnc(C)nc1N
inactive: [3] | AA1029 | ATS95 | CP260 | CP265 | CP286 | CP335 | DFO2036 | GB4 | P93_24 | P94_40 | PC26 | TAB109

CCN[C@@H]1CN(CCCOC)S(=O)(=O)c2sc(S(N)(=O)=O)cc21
inactive: [3] | 7G8 | AA1029 | ATS95 | CP260 | CP265 | CP286 | CP335 | DFO2036 | GB4 | P93_24 | PC26 | TAB109

CC(=O)OCC(=O)[C@@]1(OC(C)=O)[C@H](C)C[C@H]2[C@@H]3C[C@H](F)C4=CC(=O)C=C[C@@]4(C)[C@]3(F)[C@H](O)C[C@@]21C
inactive: [2]
active: [4] 6.31 µM

Cc1ccc2c(c1)c1c3n2CCN[C@H]3CCC1
active: 7G8 6.31 µM
inactive: [3] | ATS95 | CP260 | P93_24

Cc1onc(-c2ccccc2Cl)c1C(=O)N[C@H]1C(=O)N2[C@H]1SC(C)(C)[C@H]2C(=O)O
inactive: [3] | AA1029 | ATS95 | CP260 | CP265 | CP286 | CP335 | DFO2036 | GB4 | P93_24 | P94_40 | PC26 | TAB109

CC[C@](C)(CN(C)C)OC(=O)c1ccccc1
inactive: [3] | 7G8 | AA1029 | ATS95 | CP260 | CP265 | CP286 | P94_40 | PC26 | TAB109

COC(=O)[C@@H]1[C@@H]2C[C@H]3c4[nH]c5cc(OC)ccc5c4CCN3C[C@@H]2C[C@H](OC(=O)c2cc(OC)c(OC)c(OC)c2)[C@H]1OC
inactive: [4]

CC(C)(C)NC[C@@H](O)COc1ccccc1C1CCCC1
inactive: [3]
active: [5] 2.51 µM | 7G8 0.708 µM | AA1029 2.82 µM | ATS95 3.55 µM | CP260 3.16 µM | CP286 3.55 µM | CP335 3.61 µM | GB4 1.81 µM | P93_24 2.24 µM | P94_40 3.98 µM | PC26 6.42 µM | TAB109 3.16 µM

Cc1ccsc1/C=C\C1=NCCCN1C
inactive: [3] | 7G8 | AA1029 | ATS95 | CP260 | CP265 | CP286 | GB4 | P93_24 | P94_40 | PC26 | TAB109

CO[C@@H]1C[C@H](O[C@H]2[C@@H](C)[C@H](O[C@@H]3O[C@@H](C)C[C@@H](N(C)C)[C@@H]3OC(C)=O)[C@H](C)C[C@]3(CO3)C(=O)[C@H](C)[C@H](OC(C)=O)[C@H](C)[C@H](C)OC(=O)[C@@H]2C)O[C@H](C)[C@@H]1OC(C)=O
inactive: 7G8 | AA1029 | ATS95 | CP260 | CP265 | CP286 | DFO2036 | P93_24 | P94_40 | PC26 | TAB109

C[C@H](O)Cn1cnc2c1c(=O)n(C)c(=O)n2C
inactive: [3] | 7G8 | AA1029 | ATS95 | CP260 | CP265 | CP286 | CP335 | DFO2036 | GB4 | P93_24 | P94_40 | PC26 | TAB109

C[N+](C)(CCCOc1ccccc1)c1ccccc1
active: [5] 0.0158 µM

CCC(=O)OCC(=O)[C@@]1(OC(=O)CC)[C@H](C)C[C@@H]2[C@@H]3[C@H]([C@@H](O)C[C@@]21C)[C@]1(C)C=CC(=O)C=C1C[C@@H]3Cl
active: 7G8 1 µM | CP260 3.98 µM
inactive: AA1029

C#C[C@]1(O)CC[C@@H]2[C@H]3CCC4=CCCC[C@@H]4[C@@H]3CC[C@@]21C
active: [6] 3.98 µM
inactive: [3] | 7G8 | AA1029 | ATS95 | CP260 | CP265 | CP286 | CP335 | GB4 | P93_24 | P94_40 | PC26 | TAB109

C[C@H](CCC(=O)O)[C@H]1CC[C@@H]2[C@@H]3[C@@H](O)C[C@H]4C[C@@H](O)CC[C@@]4(C)[C@H]3CC[C@@]21C
inactive: [3] | 7G8 | AA1029 | ATS95 | CP260 | CP286 | CP335 | GB4 | P93_24 | P94_40 | PC26 | TAB109

COc1cc(C2Oc3cc(C4Oc5cc(O)cc(O)c5C(=O)C4O)ccc3OC2CO)ccc1O (stereo not drawn)
inactive: [4]

C[C@H](NCCC(c1ccccc1)c1ccccc1)c1ccccc1
active: [5] 0.158 µM | [6] 5.01 µM
inactive: [4]
